# Several values for one entry are separate records, joined by “and”; a condition that tells them apart may be missing. Equal values may be shown once. About 2,000 (36%) of roughly 5,500 compounds were called active. Roughly 18% stayed inconclusive and do not appear here. No stated cut-off is given here; in the data, active means normalized growth mostly below about 0.91 (no sharp cut-off); inconclusive means no clear call, values can overlap the other calls; inactive means mostly above about 0.92. This is one part of the list.
# Experiment: chemical genetic growth profiling, strain panel (AID 1159580);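 further: tested at 20 µM; growth read once vehicle control cultures reached saturation at 30 °C; 1 = growth at the plate median or of vehicle wells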
# Details: S. cerevisiae deletion strains, growth OD
smiles,measurement,setting,value
C=CC(C1=CC(=O)C(OC)=CC1=O)c1ccccc1 (configuration not stated),normalized growth,"locus YAL013W, strain DEP1, stronger effect = lower value",0.908 (active)
same,normalized growth,"locus YAL021C, strain ccr4, stronger effect = lower value",1.04 (inactive)
same,normalized growth,"locus YAL026C, strain drs2, stronger effect = lower value",0.853 (active)
same,normalized growth,"locus YAL030W, strain snc1, stronger effect = lower value",0.92 (active)
same,normalized growth,"locus YBL061C, strain skt5, stronger effect = lower value",0.847 (active)
same,normalized growth,"locus YBR009C, strain hhf1, stronger effect = lower value",0.728 (active)
same,normalized growth,"locus YBR021W, strain FUR4, stronger effect = lower value",0.922 (inactive)
same,normalized growth,"locus YBR023C, strain chs3, stronger effect = lower value",0.85 (active)
same,normalized growth,"locus YBR171W, strain sec66, stronger effect = lower value",0.992 (inactive)
same,normalized growth,"locus YBR229C, strain ROT2, stronger effect = lower value",0.969 (inactive)
same,normalized growth,"locus YBR231C, strain swc5, stronger effect = lower value",0.947 (inactive)
same,normalized growth,"locus YBR279W, strain paf1, stronger effect = lower value",0.858 (active)
same,normalized growth,"locus YCL011C, strain gbp2, stronger effect = lower value",0.843 (active)
same,normalized growth,"locus YCL016C, strain dcc1, stronger effect = lower value",0.845 (active)
same,normalized growth,"locus YCL029C, strain bik1, stronger effect = lower value",0.948 (inactive)
same,normalized growth,"locus YCL061C, strain MRC1, stronger effect = lower value",0.911 (active)
same,normalized growth,"locus YCL069W, strain vba3, stronger effect = lower value",0.954 (inactive)
same,normalized growth,"locus YCR088W, strain abp1, stronger effect = lower value",0.969 (inactive)
same,normalized growth,"locus YDL005C, strain med2, stronger effect = lower value",1 (inactive)
same,normalized growth,"locus YDL035C, strain GPR1, stronger effect = lower value",0.825 (active)
same,normalized growth,"locus YDL040C, strain nat1, stronger effect = lower value",1 (inactive)
same,normalized growth,"locus YDL074C, strain BRE1, stronger effect = lower value",0.781 (inactive)
same,normalized growth,"locus YDL101C, strain DUN1, stronger effect = lower value",0.94 (inactive)
same,normalized growth,"locus YDL134C, strain PPH21, stronger effect = lower value",0.944 (inactive)
same,normalized growth,"locus YDL185W, strain tfp1, stronger effect = lower value",0.948 (inactive)
same,normalized growth,"locus YDL192W, strain arf1, stronger effect = lower value",0.843 (active)
same,normalized growth,"locus YDR001C, strain nth1, stronger effect = lower value",0.983 (inactive)
same,normalized growth,"locus YDR069C, strain doa4, stronger effect = lower value",0.982 (inactive)
same,normalized growth,"locus YDR101C, strain arx1, stronger effect = lower value",0.854 (active)
same,normalized growth,"locus YDR137W, strain rgp1, stronger effect = lower value",0.616 (active)
same,normalized growth,"locus YDR150W, strain NUM1, stronger effect = lower value",0.972 (inactive)
same,normalized growth,"locus YDR159W, strain sac3, stronger effect = lower value",0.85 (active)
same,normalized growth,"locus YDR162C, strain NBP2, stronger effect = lower value",0.607 (active)
same,normalized growth,"locus YDR195W, strain ref2",1.32 [resistant] (active)
same,normalized growth,"locus YDR297W, strain sur2, stronger effect = lower value",0.913 (active)
same,normalized growth,"locus YDR318W, strain mcm21, stronger effect = lower value",0.83 (active)
same,normalized growth,"locus YDR334W, strain swr1, stronger effect = lower value",0.999 (inactive)
same,normalized growth,"locus YDR335W, strain msn5, stronger effect = lower value",0.968 (inactive)
same,normalized growth,"locus YDR388W, stronger effect = lower value",0.907 (active)
same,normalized growth,"locus YDR392W, strain spt3, stronger effect = lower value",0.233 (active)
same,normalized growth,"locus YDR502C, strain sam2, stronger effect = lower value",0.902 (active)
same,normalized growth,"locus YEL003W, strain gim4, stronger effect = lower value",0.823 (active)
same,normalized growth,"locus YEL037C, strain rad23, stronger effect = lower value",0.993 (inactive)
same,normalized growth,"locus YEL061C, strain CIN8 (second series), stronger effect = lower value",0.966 (inactive)
same,normalized growth,"locus YEL061C, strain CIN8, stronger effect = lower value",0.932 (inactive)
same,normalized growth,"locus YER015W, strain faa2, stronger effect = lower value",0.815 (active)
same,normalized growth,"locus YER016W, strain bim1, stronger effect = lower value",0.985 (inactive)
same,normalized growth,"locus YER110C, stronger effect = lower value",0.936 (inactive)
same,normalized growth,"locus YER111C, strain swi4, stronger effect = lower value",0.977 (inactive)
same,normalized growth,"locus YER155C, strain BEM2 (second series), stronger effect = lower value",0.43 (active)
same,normalized growth,"locus YER155C, strain BEM2, stronger effect = lower value",0.956 (inactive)
same,normalized growth,"locus YER167W, strain BCK2, stronger effect = lower value",0.747 (active)
same,normalized growth,"locus YFR010W, strain ubp6, stronger effect = lower value",0.979 (inactive)
same,normalized growth,"locus YGL078C, strain dbp3, stronger effect = lower value",0.998 (inactive)
same,normalized growth,"locus YGL086W, strain mad1, stronger effect = lower value",0.853 (active)
same,normalized growth,"locus YGL167C, strain pmr1, stronger effect = lower value",0.973 (inactive)
same,normalized growth,"locus YGL173C, strain kem1, stronger effect = lower value",0.855 (active)
same,normalized growth,"locus YGL227W, strain vid30, stronger effect = lower value",0.963 (inactive)
same,normalized growth,"locus YGL240W, strain doc1, stronger effect = lower value",0.708 (active)
same,normalized growth,"locus YGL248W, strain PDE1, stronger effect = lower value",0.947 (inactive)
same,normalized growth,"locus YGL253W, strain hxk2, stronger effect = lower value",0.92 (inactive)
same,normalized growth,"locus YGR078C, strain PAC10, stronger effect = lower value",0.734 (active)
same,normalized growth,"locus YGR135W, strain pre9, stronger effect = lower value",0.864 (active)
same,normalized growth,"locus YGR229C, strain SMI1, stronger effect = lower value",0.692 (active)
same,normalized growth,"locus YGR252W, strain gcn5, stronger effect = lower value",0.854 (inactive)
same,normalized growth,"locus YHR013C, strain ard1, stronger effect = lower value",0.876 (inactive)
same,normalized growth,"locus YHR027C, strain rpn1, stronger effect = lower value",0.92 (active)
same,normalized growth,"locus YHR030C, strain SLT2, stronger effect = lower value",0.895 (active) and 0.797 (active)
same,normalized growth,"locus YHR079C, strain IRE1 (second series), stronger effect = lower value",0.908 (active)
same,normalized growth,"locus YHR079C, strain IRE1, stronger effect = lower value",0.824 (active)
same,normalized growth,"locus YHR094C, strain hxt1, stronger effect = lower value",0.956 (inactive)
same,normalized growth,"locus YHR129C, strain ARP1, stronger effect = lower value",0.88 (active)
same,normalized growth,"locus YHR142W, strain chs7, stronger effect = lower value",0.729 (active)
same,normalized growth,"locus YHR200W, strain rpn10, stronger effect = lower value",0.92 (active)
same,normalized growth,"locus YIL066C, strain RNR3, stronger effect = lower value",0.824 (active)
same,normalized growth,"locus YIL073C, strain SPO22, stronger effect = lower value",0.723 (inactive)
same,normalized growth,"locus YIL125W, strain kgd1, stronger effect = lower value",0.963 (inactive)
same,normalized growth,"locus YIR030C, strain dcg1, stronger effect = lower value",0.929 (inactive)
same,normalized growth,"locus YJL092W, strain hpr5, stronger effect = lower value",0.95 (inactive)
same,normalized growth,"locus YJL095W, strain BCK1 (second series), stronger effect = lower value",0.873 (active)
same,normalized growth,"locus YJL095W, strain BCK1, stronger effect = lower value",0.852 (inactive) and 0.869 (active)
same,normalized growth,"locus YJL115W, strain asf1, stronger effect = lower value",1 (inactive)
same,normalized growth,"locus YJL129C, strain trk1, stronger effect = lower value",0.947 (inactive)
same,normalized growth,"locus YJL134W, strain LCB3, stronger effect = lower value",0.96 (inactive)
same,normalized growth,"locus YJL154C, strain vps35, stronger effect = lower value",0.999 (inactive)
same,normalized growth,"locus YJL164C, strain tpk1, stronger effect = lower value",0.77 (active)
same,normalized growth,"locus YJL166W, strain qcr8, stronger effect = lower value",0.686 (active)
same,normalized growth,"locus YJL168C, strain set2, stronger effect = lower value",0.953 (inactive)
same,normalized growth,"locus YJL187C, strain SWE1 (second series), stronger effect = lower value",0.944 (inactive)
same,normalized growth,"locus YJL187C, strain SWE1, stronger effect = lower value",0.855 (active)
same,normalized growth,"locus YJR043C, strain POL32, stronger effect = lower value",0.768 (active)
same,normalized growth,"locus YJR066W, strain TOR1, stronger effect = lower value",0.858 (inactive)

# Source: PubChem BioAssay AID1159580 (chemical genetic matrix, 2015)
